Compound activity (PubChem BioAssay)
In the library only some 2.4% were active in any assay of this set; here they are far more common.
D2 ag-1 = agonists of human D2 dopamine receptor | HEK293 T-REx D2 cells, calcium flux agonist mode | 340,000 tested, 0.53% active | AID 485358 | activation, % at 2 µM;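 active means activation over 3 SD above normal in the single-dose calcium agonist read, cut at about 30% in these data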
Target sequence (P14416 whole entry, looked up): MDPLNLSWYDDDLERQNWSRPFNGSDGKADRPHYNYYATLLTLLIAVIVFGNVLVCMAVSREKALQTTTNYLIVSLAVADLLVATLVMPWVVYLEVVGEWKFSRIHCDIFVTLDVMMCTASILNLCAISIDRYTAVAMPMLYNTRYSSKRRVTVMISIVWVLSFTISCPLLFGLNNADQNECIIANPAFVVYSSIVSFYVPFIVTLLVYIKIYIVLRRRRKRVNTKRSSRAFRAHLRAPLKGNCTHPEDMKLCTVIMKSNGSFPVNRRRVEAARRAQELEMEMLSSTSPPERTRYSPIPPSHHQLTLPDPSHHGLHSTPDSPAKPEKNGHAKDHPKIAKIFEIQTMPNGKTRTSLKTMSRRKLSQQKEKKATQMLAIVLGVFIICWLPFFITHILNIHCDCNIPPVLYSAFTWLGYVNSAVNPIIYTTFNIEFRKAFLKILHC
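Calcium-flux readout, 1 cycle/sec over 180 s following compound pin transfer, in inducible HEK293 Trex D2 cells (force-coupled); dopamine controls included. Positive calcium responses during this window marked compounds as potential agonists.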
D2 ag-2 = human D2 receptor agonism in beta-arrestin assay; DiscoveRx PathHunter D2 beta-arrestin, luminescence, 90 min; 100% = 57 uM dopamine signal; P14416; AID 624465; activation, % (concentration not given with the values); 360,000 tested, 0.084% active; in the data active means activation above about 40%
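Agonist mode: compounds alone added to overnight-plated D2 PathHunter cells for 90 min at 37 C, with 57 uM final dopamine (EC100) defining full response. Beta-arrestin recruitment detected by chemiluminescent reagent, read after 1 h at ambient temperature.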
D2 PAM-1 = positive allosteric modulators of human D2 dopamine receptor; 340,000 tested, 0.34% active; potentiation, % at 10 µM; HEK293 T-REx D2, calcium flux, EC20 dopamine potentiation;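 active means potentiation over 3 SD above the plate norm, cut at about 30% in these data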
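Primary screen. Calcium kinetics in induced HEK293 T-REx D2 cells: compound pre-addition 180 s, EC20 dopamine, 180 s more.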
D2 antag = antagonists of human D2 dopamine receptor; P14416; HEK293 TREx D2 cells, calcium flux, dopamine EC80; inhibition, % at 10 µM; 340,000 tested, 2% active; AID 485344; in the data active means inhibition above about 30%; inactive means below that, where a call was filed
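In this primary screen, negative modulation is detected by tracking calcium flux after an EC80 dopamine challenge in inducible HEK293 T-REx D2 cells preexposed to test compound for 180 s.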
D2 PAM-2 = human D2 receptor positive allosteric modulation. P14416. DiscoveRx D2 beta-arrestin cells, luminescence, 90 min; 100% = 57 uM dopamine signal. potentiation, % (concentration not given with the values). 360,000 tested, 0.23% active. AID 624464; in the data active means potentiation above about 50%
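D2 cells co-treated with compound plus 50 nM dopamine (EC20) for 90 min at 37 deg C to detect potentiation. Beta-arrestin recruitment was read as enzyme-fragment luminescence after 1 h at ambient temperature. Full response was set by 57 uM dopamine.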
Of the large screens only hits and unclear results are named; the others gave an inactive call.

CN(C(=O)CN1C(=O)C2C3CC(C(Br)C3Br)C2C1=O)C1CCCCC1 (configuration not stated)	D2 antag 31
COc1ccc(CNS(=O)(=O)c2ccc3c(c2)N(C(C)=O)CCO3)cc1	none
COc1ccccc1C(=O)Nc1ccnn1C1CCN(CCCC2CCCC2)CC1	D2 antag 31
Cn1c2ccc(F)cc2c2ncn(CCN3CCOCC3)c(=O)c21	none
COc1ccc(OCCCCn2c(C3CC(=O)N(c4cccc(Cl)c4)C3)nc3ccccc32)cc1 (configuration not stated)	none (no result: D2 ag-2, D2 antag, D2 PAM-2)
COc1cc(C(CC(=O)N2CCCC2)c2c(OC)cc(OC)c3ccc(=O)oc23)cc(OC)c1OC (configuration not stated)	none
O=C(CSc1nc(-c2ccccc2)[nH]c1-c1ccccc1)Nc1ccc2c(c1)OCO2	none (no result: D2 ag-2, D2 antag, D2 PAM-2)
COc1cccc(C2C3=C(CC(C)(C)CC3=O)Nc3n[nH]c(C)c32)c1 (configuration not stated)	D2 PAM-1 31
OC1(c2ccc(Cl)cc2)CCN(Cc2cn[nH]c2-c2ccc(F)cc2)CC1	D2 antag 56
COc1ccc(C(=O)N2CCN(S(=O)(=O)c3ccc(F)cc3)CC2)cc1OC	D2 antag 39
CCOC(=O)CCCCCN1C(=O)c2cccc3cccc(c23)C1=O	D2 PAM-1 30.5
Cc1ccc(NC(=O)CN2CCC(NC(=O)c3cccc(F)c3)CC2)cc1C	none
Cc1ccc(CSCC(=O)N2CCCC2)cc1	D2 antag 32.8
CCCc1cc(=O)[nH]c(Nc2cc(Cl)cc(Cl)c2)n1	none (no result: D2 ag-2, D2 antag, D2 PAM-2)
COc1ccc(C(=O)c2ccc(OC)c3cccc(O)c23)cc1OC	D2 PAM-2 73
O=C(CSc1nc2c([nH]c3ccccc32)c(=O)n1-c1cccc(C(F)(F)F)c1)N1CCc2ccccc21	none (no result: D2 ag-2, D2 antag, D2 PAM-2)
CN(CCOc1ccccc1)CC(=O)Nc1ccc(Br)cc1F	D2 antag 53
CCOC(=O)c1c(C)[nH]c(C(=O)Cn2nnc(-c3ccccc3Cl)n2)c1C	none
COc1ccc(F)cc1C(=O)C1CCCN(Cc2cnc(N3CCCC3)s2)C1 (configuration not stated)	D2 antag 66.0
O=C(Nc1ccc(F)cc1)N1CCn2c(nc3ccccc32)C1	D2 antag 33
O=C(N/N=C/c1cn(-c2ccccc2)nc1-c1cc2ccccc2o1)c1c[nH]c2ccccc12	D2 antag 34
Cc1ccccc1C(=O)N1CCN(CCc2ccccn2)CC1	none (no result: D2 ag-2, D2 antag, D2 PAM-2)
COc1ccc(CCC(=O)NCc2nc3cccnc3n2Cc2ccc(OC)cc2)cc1	none (no result: D2 ag-2, D2 antag, D2 PAM-2)
CCS(=O)(=O)N1CCC(C(=O)NCCCN2CCC(Cc3ccccc3)CC2)CC1	none
CCC(=O)N1CCc2cc(S(=O)(=O)NC(Cc3ccccc3)C(=O)NCc3cccc(OC)c3)ccc21 (configuration not stated)	none (no result: D2 ag-2, D2 antag, D2 PAM-2)
CCCCn1c(/N=C/c2ccc(N(C)C)cc2)nc2ccccc21	D2 PAM-1 49
CC(=O)Oc1ccc(Oc2ccc(-c3noc(C)n3)cc2)cc1	D2 PAM-1 33.2
O=C(c1ccc(Br)cc1)c1coc2ccc(O)cc12	none (no result: D2 ag-1, D2 PAM-1, D2 antag)
CSc1cccc(NC(=O)N2CCN(S(=O)(=O)c3ccc4c(ccn4C)c3)CC2)c1	none (no result: D2 ag-2, D2 antag, D2 PAM-2)
CCCC(=O)N1CCc2cc(OC)c(OC)cc2C1COc1ccccc1OC (configuration not stated)	none (no result: D2 antag)
Cc1cc(C)c(OCCCCN2CCC(C)CC2)c(Br)c1	none
NC(=O)c1ccccc1NC(=O)CN1CCOCC1	D2 antag 31.4
Cc1noc(C)c1C(=O)OCC(=O)NC1CCCCC1C (configuration not stated)	D2 PAM-1 37.1
COCc1oc2ccc(NS(=O)(=O)c3ccc(C)cc3)cc2c1C(=O)OC	none (no result: D2 ag-2, D2 antag, D2 PAM-2)
CCCc1nnc(NC(=O)CCC(=O)N2CCN(CCOc3ccc(C)cc3)CC2)s1	none
COc1ccc(-n2c(N)c(-c3nc4ccccc4n3C)sc2=S)cc1	D2 antag 34
CCCC(=O)Nc1cc(C)c2c(=O)oc3ccccc3c2n1	none
CC1=CS(=O)(=O)CC1Sc1nc2ccccc2[nH]1 (configuration not stated)	D2 antag 37.7
COc1cccc(-n2ccnc2SCC(=O)Nc2ccc(Cl)c(Cl)c2)c1	none (no result: D2 ag-1, D2 ag-2, D2 antag, D2 PAM-2)
CC1(C)Oc2ccc(C(=O)Nc3ccccc3F)cc2N(CC(=O)N2CCOCC2)C1=O	none
COc1ccc(C(=O)N(Cc2ccc(C(C)C)cc2)C2CCS(=O)(=O)C2)cc1 (configuration not stated)	none (no result: D2 ag-2, D2 antag, D2 PAM-2)
CCCC(=O)Nc1nc2nc(-c3ccccc3)cc(=O)n2[nH]1	D2 antag 32
CSCCC(NS(=O)(=O)c1ccc(Cl)c(Cl)c1)C(=O)O (configuration not stated)	none
CCCCC(=O)N/N=C/c1ccc(N2CCOCC2)c([N+](=O)[O-])c1	D2 antag 59
COc1ccccc1N(CC(=O)NCc1ccco1)C(=O)CCC(=O)Nc1ccccn1	D2 PAM-1 32
CCOC(=O)c1ccc(NC(=O)COCc2cc(-c3ccc4c(c3)OCO4)on2)cc1	none (no result: D2 ag-2, D2 antag, D2 PAM-2)
O=C(N/C=C/n1cnc2cc(C(F)(F)F)ccc21)c1ccccc1F	D2 PAM-1 83
COc1ccc(/C=N/NC(=O)COc2ccccc2-c2ccccc2)cc1	D2 antag 39
CCC1(c2ccc(Cl)cc2)NC(=O)N(CC(=O)NCc2ccc(F)cc2)C1=O (configuration not stated)	none
Cc1cc(Br)ccc1NC(=O)CSc1c2c(nc3ccccc13)CCC2	none (no result: D2 ag-2, D2 antag, D2 PAM-2)
Cc1cc(C)c2c(n1)nn1c(NCCCN(C)C)cc(C)nc21	D2 PAM-1 34
COc1ccc(OC)c(NC(=O)CN2c3cccc4cccc(c34)S2(=O)=O)c1	none (no result: D2 ag-1, D2 PAM-1, D2 antag)
Cc1nn2c(=O)cc(COC(=O)c3ccc(NC(=O)c4cccs4)cc3)nc2s1	none (no result: D2 ag-2, D2 antag, D2 PAM-2)
Nc1nc(CN2CCN(Cc3ccccc3)CC2)nc(N2CCCc3ccccc32)n1	D2 antag 63
O=C(c1ccc(Cl)cc1)c1coc2ccc(O)cc12	D2 antag 35
Cc1ccc2[nH]c(C)c(/C=N/Nc3nc4ccccc4s3)c2c1	D2 PAM-2 58.4
Cc1ccc(S(=O)(=O)N(C)C)cc1NC(=S)N1CCCCC1CO (configuration not stated)	D2 antag 39.0
CN(c1ccccc1)S(=O)(=O)c1ccc(Cl)c(C(=O)NC2=NCCS2)c1	D2 PAM-1 31
c1ccc(-c2onc3cc4c(cc23)OCCO4)cc1	D2 ag-2 inconclusive, D2 PAM-2 117
Cc1cccc(NC(=O)Cn2c(=O)n(CCCS(=O)(=O)C3CCCCC3)c(=O)c3ccccc32)c1	none (no result: D2 ag-1, D2 ag-2, D2 antag, D2 PAM-2)
COc1ccccc1N1CCN(C(=O)c2c(C)noc2C)CC1	none
O=C(Cc1cccs1)NC1CC(=O)N(c2ccccc2)C1 (configuration not stated)	none (no result: D2 ag-1, D2 ag-2, D2 antag, D2 PAM-2)
CCOc1ccc(N(CC(=O)NC(C)CC)S(C)(=O)=O)cc1 (configuration not stated)	D2 antag 38
C/C(=N\OCc1ccc(C#N)cc1)c1ccccc1	none
COc1ccc(CCn2nc(C)c([N+](=O)[O-])c2C)cc1	D2 antag 32.3
Cc1ccc2oc(C(=O)Nc3c(C(=O)Nc4ccccc4)oc4ccccc34)cc(=O)c2c1	none (no result: D2 ag-1, D2 ag-2, D2 antag, D2 PAM-2)
O=C(CCCCl)N1CCc2[nH]c3ccccc3c2C1	D2 antag 32
